# Data as given in PubChem BioAssay (NCATS).
# Inconclusive results are not listed. A call without a number means that no potency is given here. Active and inactive are the calls of the source. The call rests on the fitted dose curve; in most records, active means well fitted cell-killing curve with a large enough effect; inconclusive means small, poorly fitted or top-dose-only effect; inactive means no such curve, though single readings can be large or run the other way.
# Experiment: qHTS of pediatric cancer cell lines to identify multiple opportunities for drug repurposing: Primary screen for Rh30 cells (AID 1347107); further: nearly all actives have a fitted effect of over 75% in size
# Details: Rh30 rhabdomyosarcoma viability, CellTiter-Glo luminescence, 48 h; series mostly up to 46 µM
# Summary of the method: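 Cells (500-1,000/well) rested 5 h, then received compounds for 48 h; metabolically active cells were measured by CellTiter-Glo luminescence. Final concentrations spanned up to 46 µM (MIPE, 11-point) or 0.59 nM-46 µM (NPC, 8-point) in primary screens, 11-point in follow-ups.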
row,SMILES,Potency
1,Cn1c(=O)c2c(ncn2CC(=O)O)n(C)c1=O,inactive
2,O=[N+]([O-])c1nccn1CO[C@@H](CO)[C@H](O)CO,inactive
3,CC(=O)OCC(=O)Nc1cc(C#N)cc(NC(=O)COC(C)=O)c1Cl,inactive
4,CC1(C)O[C@@H]2C[C@H]3[C@@H]4C[C@H](F)C5=CC(=O)C=C[C@]5(C)[C@@]4(F)[C@@H](O)C[C@]3(C)[C@]2(C(=O)CO)O1,inactive
5,CCCC(=O)Nc1ccc(O)c(C(C)=O)c1,inactive
6,O=[N+]([O-])c1cncn1CCN1CCOCC1,inactive
7,CCOc1ncc(F)c(=O)[nH]1,inactive
8,CCc1cc(S(=O)(=O)O)c2cc(C(C)C)cccc1-2,inactive
9,Cc1ccccc1N1CCN(CCc2nnc3n2CCCC3)CC1,inactive
10,CN1C(=O)c2ccccc2C1=O,inactive
11,Nc1nnnn1-c1ccccc1,inactive
12,CCOC(=O)c1ccc(NC(=O)CN2CCCCC2)cc1,inactive
13,Brc1ccccc1-c1ccccc1,inactive
14,CCNC(=O)NCCCOc1cccc(CN2CCCCC2)c1,inactive
15,CO/N=C(/C(=O)N[C@@H]1C(=O)N2C(C(=O)OCOC(=O)C(C)(C)C)=C(C)CS[C@H]12)c1csc(N)n1,inactive
16,Cc1c(N)cccc1C(F)(F)F,inactive
17,OC[C@]1(O)OC[C@@H](O)[C@H](O)[C@@H]1O,inactive
18,COC(=O)c1cc(Cl)ccc1OC,inactive
19,CCCc1ncc(C(=O)O)s1,inactive

row,SMILES,Potency
1,CCOc1ccc(NS(=O)(=O)c2ccc(N)cc2)nn1,inactive
2,CCCc1c2oc(C(=O)O)cc(=O)c2cc2c(=O)cc(C(=O)O)n(CC)c12,inactive
3,O=C(O)Cn1cnnn1,inactive
4,COc1cc(OC)nc(O[C@H](C(=O)O)C(OC)(c2ccccc2)c2ccccc2)n1,inactive
5,CCCCCCCCCCCCCCCCCCN(C)C,inactive
6,CNC(=O)c1c(I)c(NC(C)=O)c(I)c(C(=O)O)c1I,inactive
7,Cc1nc([N+](=O)[O-])cn1-c1ccc([N+](=O)[O-])cc1,inactive
8,O=C(CCCCCCCCC#CI)Oc1ccccc1,inactive
9,C=CC[N+]1([C@H]2C[C@H]3[C@@H]4CC[C@H]5C[C@H](OC(C)=O)[C@@H](N6CCCCC6)C[C@]5(C)[C@H]4CC[C@]3(C)[C@H]2OC(=O)CC)CCCCC1,inactive
10,CO/N=C(/C(=O)N[C@@H]1C(=O)N2C(C(=O)[O-])=C(C[n+]3ccn4ncccc43)CS[C@H]12)c1nsc(N)n1,inactive
11,C/C(=N\O)[C@@H](C)NCC(C)(C)CN[C@H](C)/C(C)=N/O,inactive
12,CNC[C@H](O)[C@@H](O)[C@H](O)[C@H](O)CO,inactive
13,COc1ccc(CCC(C)=O)cc1,inactive
14,Cc1ccccc1C(=O)N1CC/C(=N\OS(=O)(=O)O)c2ccc(Cl)cc21,inactive
15,CCn1ccc(NS(=O)(=O)c2ccc(N)cc2)nc1=O,inactive
16,O=C(O)/C=C(\CC(=O)O)C(=O)O,inactive
17,[O-][n+]1cccc(/C(Cl)=N/OC[C@@H](O)CN2CCCCC2)c1,inactive
18,CC1CC(=O)NN=C1c1ccc(NCC(C)(C)NCC(O)COc2cc(Cl)ccc2C#N)cc1 (centres undefined),inactive

# Experiment: qHTS of pediatric cancer cell lines to identify multiple opportunities for drug repurposing: Primary screen for Rh41 cells (AID 1347108);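 further: luminescence drop marks cytotoxic hits; nearly all actives have a fitted effect of over 70% in size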
# Details: Rh41 rhabdomyosarcoma viability, CellTiter-Glo luminescence, 48 h; series mostly up to 46 µM
# Summary of the method: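 Quantitative HTS format: each compound titrated (MIPE 11 points from 0.78 nM, NPC 8 points from 0.59 nM) onto cells plated 5 hours earlier. After 48 h at 37 degrees C, CellTiter-Glo luminescence was recorded.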
row,SMILES,Potency
1,Cn1c(=O)c2c(ncn2CC(=O)O)n(C)c1=O,inactive
2,O=[N+]([O-])c1nccn1CO[C@@H](CO)[C@H](O)CO,inactive
3,CC(=O)OCC(=O)Nc1cc(C#N)cc(NC(=O)COC(C)=O)c1Cl,inactive
4,CCCC(=O)Nc1ccc(O)c(C(C)=O)c1,inactive
5,O=[N+]([O-])c1cncn1CCN1CCOCC1,inactive
6,CCc1cc(S(=O)(=O)O)c2cc(C(C)C)cccc1-2,inactive
7,Cc1ccccc1N1CCN(CCc2nnc3n2CCCC3)CC1,inactive
8,CN1C(=O)c2ccccc2C1=O,inactive
9,Nc1nnnn1-c1ccccc1,inactive
10,CCOC(=O)c1ccc(NC(=O)CN2CCCCC2)cc1,inactive
11,Brc1ccccc1-c1ccccc1,inactive
12,CCNC(=O)NCCCOc1cccc(CN2CCCCC2)c1,inactive
13,Cc1c(N)cccc1C(F)(F)F,inactive
14,OC[C@]1(O)OC[C@@H](O)[C@H](O)[C@@H]1O,inactive
15,COC(=O)c1cc(Cl)ccc1OC,inactive
16,CCCc1ncc(C(=O)O)s1,inactive

row,SMILES,Potency
1,CCOc1ccc(NS(=O)(=O)c2ccc(N)cc2)nn1,inactive
2,CCCc1c2oc(C(=O)O)cc(=O)c2cc2c(=O)cc(C(=O)O)n(CC)c12,inactive
3,O=C(O)Cn1cnnn1,inactive
4,COc1cc(OC)nc(O[C@H](C(=O)O)C(OC)(c2ccccc2)c2ccccc2)n1,inactive
5,CCCCCCCCCCCCCCCCCCN(C)C,inactive
6,CNC(=O)c1c(I)c(NC(C)=O)c(I)c(C(=O)O)c1I,inactive
7,O=C(CCCCCCCCC#CI)Oc1ccccc1,inactive
8,C=CC[N+]1([C@H]2C[C@H]3[C@@H]4CC[C@H]5C[C@H](OC(C)=O)[C@@H](N6CCCCC6)C[C@]5(C)[C@H]4CC[C@]3(C)[C@H]2OC(=O)CC)CCCCC1,inactive
9,CO/N=C(/C(=O)N[C@@H]1C(=O)N2C(C(=O)[O-])=C(C[n+]3ccn4ncccc43)CS[C@H]12)c1nsc(N)n1,inactive
10,C/C(=N\O)[C@@H](C)NCC(C)(C)CN[C@H](C)/C(C)=N/O,inactive
11,CNC[C@H](O)[C@@H](O)[C@H](O)[C@H](O)CO,inactive
12,COc1ccc(CCC(C)=O)cc1,inactive
13,Cc1ccccc1C(=O)N1CC/C(=N\OS(=O)(=O)O)c2ccc(Cl)cc21,inactive
14,CCn1ccc(NS(=O)(=O)c2ccc(N)cc2)nc1=O,inactive
15,O=C(O)/C=C(\CC(=O)O)C(=O)O,inactive
16,[O-][n+]1cccc(/C(Cl)=N/OC[C@@H](O)CN2CCCCC2)c1,inactive
